These results are taken from PubChem BioAssay (NCI).

Common to all, as to assay: NCI-60 one-dose screen, 48 h (100 = growth as untreated, 0 = no growth, -100 = all killed)
Common to all, as to conditions: 10 µM unless noted

The subject of assay [1] is SK-MEL-2 melanoma.
Assay [2] has as its system EKVX NSCLC.
The subject of assay [3] is SN12C renal.
Assay [4] relates to UO-31 renal.
Assay [5] concerns TK-10 renal.
Assay [6] concerns ACHN renal.
Assay [7] relates to A498 renal.
In assay [8] the test system is CCRF-CEM leukemia.
The test system of assay [9] is MOLT-4 leukemia.
Assay [10] relates to SR leukemia.
Assay [11] deals with RPMI-8226 leukemia.
Assay [12] relates to OVCAR-8 ovarian.
Assay [13] concerns OVCAR-5 ovarian.
The test system of assay [14] is OVCAR-4 ovarian.
Assay [15] relates to SK-OV-3 ovarian.
Assay [16] has as its system IGROV1 ovarian.
For assay [17], the system named is OVCAR-3 ovarian.
For assay [18], the system named is HS 578T breast.
Assay [19] relates to NCI/ADR-RES ovarian.

Compounds without any hit were thinned out: in the full panel of roughly 83,000, 20% have a hit.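 Treatment: one concentration, 48 hours, 96-well format. Scoring: percent growth, with anything below 10 considered active.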 Unmarked numbers belong to inactive results. Activity calls are given as the source filed them.

With `COc1ccc(C(=O)Cn2cnc3c(Nc4cc(C(=O)Nc5ccc(N6CCN(CCO)CC6)cc5)ccc4C)ncnc32)cc1`, the growth in [1] was 100%; in [2], 99%; in assay [3] it was 104%; in assay [4], 87.6%; in [5], 102%; in assay [6], 103%. Also, the growth in [7] is 111%; in assay [8], 105%; in assay [9], 90%; in assay [10], 83.7%; in [11] it was 96.7%; in [12] it was 104%. Moreover, the growth in assay [13] is 104%; in [14] it was 106%; in assay [15], 99.2%; in assay [16], 110%; in [17], 100%; in [18] it was 97.7%. Moreover, in [19], the growth was 104%.

Turning to `Cc1cccc[n+]1CCC[n+]1ccccc1C`, the growth in [1] was 100%; in assay [2], 94.6%; in assay [3], 101%; in assay [4], 99%; in [5] it was 88%; in assay [6], 109%. For the same molecule, the growth in assay [7] was 109%; in assay [8] it was 99.6%; in assay [9], 86.1%; in assay [10] it was 96.2%; in [11], 98.8%; in assay [12], 105%. Besides, the growth in assay [13] was 109%; in [14], 110%; in [15], 76.1%; in assay [16], 107%; in [17], 112%; in [18], 109%. In assay [19], the growth is 106%.

In the case of `N#CC(C#N)=C(C#N)c1c[nH]c2ccccc12`, the growth in [1] is 90.9%; in assay [2] it was 73%; in assay [3], 79%; in [4] it was 63.9%; in assay [5], 98.9%; in assay [6], 73.4%. The growth was 101% in [7]; 65.5% in [8]; 75.7% in assay [9]; 58.1% in assay [10]; 68.4% in assay [11]; 87.7% in assay [12]. Further, the growth in [13] is 102%; in assay [14], 73.5%; in assay [15] it was 82.7%; in assay [16], 75.2%; in [17], 74.7%; in [18], 87.7%. The growth in assay [19] was 96.1%.

Take `O=C(Nc1ccccc1Cl)c1c[nH]c(=O)c(-c2ccc(N3CCCOC4(CC4)C3)cc2)c1`: the growth in [1] is 70.1%; in [2] it was 37.6%; in assay [3], 74.9%; in [4], 65.7%; in assay [5], 52.4%; in [6], 72.2%. Moreover, the growth is 47.9% in assay [7]; 48.3% in [8]; 48.1% in assay [9]; 39.6% in assay [10]; 21.2% in [11]; 58.3% in assay [12]. Also, the growth was 87% in assay [13]; 44.3% in [14]; 74.6% in [15]; 85.7% in assay [16]; 64.5% in [17]; 87.3% in [18]. Further, the growth in assay [19] was 60.6%.

Take `CC(C)CCC[C@@H](C)[C@H]1CC[C@H]2[C@@H]3CC=C4N(c5ccccc5)C(=O)CC[C@]4(C)[C@H]3CC[C@]12C`: the growth in assay [1] is 101%; in [2], 96.7%; in [3] it was 86.2%; in assay [4], 91.7%; in assay [5], 97.4%; in assay [6], 105%. In addition, the growth in assay [7] was 118%; in assay [8], 92.2%; in assay [9] it was 79.9%; in assay [10], 92.4%; in [11], 97.8%; in assay [12], 109%. Besides, the growth in assay [13] was 102%; in assay [14] it was 103%; in assay [15], 103%; in assay [16], 99.1%; in [17], 92.1%; in assay [18], 109%. In addition, in [19], the growth was 98.9%.

For the molecule `COc1ccc(-c2c(NC(=O)Nc3ccc(Cl)c(C(F)(F)F)c3)cnn2-c2ccc(S(N)(=O)=O)cc2)cc1`, the growth in assay [1] was -4.24% (active); in assay [2], 61.6%; in [3], 51.4%; in [4] it was 50.9%; in assay [5] it was 30.9%; in [6] it was 57.5%. The growth was 26.8% in [7]; 8.88% (active) in [8]; 1.8% (active) in assay [9]; 7.38% (active) in assay [10]; 19.9% in assay [11]; 28.5% in [12]. Besides, the growth was 60.6% in assay [13]; 32.8% in assay [14]; 68.4% in assay [15]; 33.1% in assay [16]; 25.4% in assay [17]; 49.6% in assay [18]. Also, the growth in assay [19] was 89.9%.

Take `O=C(Cn1c2ccccc2c2ccncc21)N/N=C/c1c[nH]c2ccccc12`: the growth was 95.3% in [1]; 91.2% in [2]; 38.8% in assay [3]; 103% in assay [4]; 113% in assay [5]; 77.7% in assay [6]. The growth in assay [7] is 104%; in assay [8] it was 43.8%; in [9], 53.4%; in assay [10] it was 40.6%; in assay [11], -27.7% (active); in assay [12], 40.9%. In addition, the growth was 107% in assay [13]; -60% (active) in [14]; 107% in [15]; 89.2% in assay [16]; 18.3% in [17]; 53.2% in [18]. The growth in [19] is 94.6%.

Turning to `Cc1[nH]n(C(=O)c2ccncc2)c(=O)c1N=Nc1ccc(S(=O)(=O)Nc2ccncn2)cc1`, the growth in assay [1] was 116%; in [2], 94.4%; in assay [3], 97%; in assay [4], 85.1%; in [5], 101%; in assay [6], 104%. Besides, the growth is 111% in assay [7]; -33.9% (active) in assay [8]; 102% in assay [9]; 78.1% in [10]; 60.1% in assay [11]; 104% in [12]. Further, the growth is 114% in assay [13]; 103% in assay [14]; 111% in [15]; 101% in [16]; 106% in assay [17]; 96.7% in [18]. In assay [19], the growth was 114%.
